Source: PubChem BioAssay AID1259422 (The Scripps Research Institute Molecular Screening Center, 2018)
In all, about 640,000 compounds went through this assay and about 9,300 (1.5%) were called active. Shown is part of a subset that was picked to be rich in actives. A number with no mark means an inactive call. Rule as the data show it: active = inhibition above about 32%; inactive = the rest.

Test: TEAD-YAP interaction inhibition, primary screen, TEAD-YAP interaction inhibitor project, luminescence, HEK-TIYL cells (AID 1259422);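 also: 0% = median of test compound wells and 100% = reference inhibitor wells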
Conditions: TEAD-Gal4/YAP UAS-luciferase luminescence, at 9.12 µM, hits give high values

| Compound | inhibition |
| --- | --- |
| CCc1cc(C)cc(OCC(O)Cn2c(C)nc3ccccc32)c1 (stereo not given) | 26.7% |
| c1ccc(Nc2nc3ncnc(NCc4cccnc4)c3[nH]2)cc1 | -5.96% |
| O=C(Nc1cccc2ccccc12)c1nc2c(nnn2Cc2ccc(F)cc2)c(=O)[nH]1 | -2.87% |
| O=C(NCCc1ccccc1)C1CCC(Cn2c(SCc3ccc(Cl)cc3)nc3ccccc3c2=O)CC1 (stereo not given) | 6.47% |
| CC(=O)NCCCc1ccc(-c2csc(N)n2)cc1 | 56.7% (active) |
| O=c1c2c(nc3n1CCCCC3)sc1c(O)cccc12 | 92.2% (active) |
| OC(COc1ccccc1CNCCN1CCCCC1)CN1CCc2ccccc2C1 (stereo not given) | 2.84% |
| CCOC(=O)c1sc2nc(C)nc(N3CCCCC3)c2c1C | -2.79% |
| N#Cc1ccc(C23CC4CC(CC(C4)C2)C3)nc1SCC(=O)Nc1nc2ccccc2s1 | 3.55% |
| O=C(Nc1ccc2c3c(cccc13)CC2)c1cc([N+](=O)[O-])ccc1Br | 59.8% (active) |
| CC(C)C(=O)NCC1CCC2(CCN(Cc3ccc4ccccc4c3)CC2)O1 (stereo not given) | 9.09% |
| COc1ccc(NC(=O)Cc2c[nH]c3ccccc23)cc1Cl | 4.42% |
| Cc1ccc2oc(-c3ccc(C)c(N)c3)nc2c1 | 53.6% (active) |
| COc1ccc(Cn2nnc(C(=O)Nc3cccc(Cl)c3)c2N)cc1 | -9.56% |
| O=C(N/N=C/c1ccccc1Cl)C(=O)N/N=C/c1ccccc1Cl | 9.07% |
| COc1ccc(/C=N/NC(=O)CN(C)c2ccccc2)cc1OC | -17.2% |
| O=c1oc2ccccc2cc1-c1nnc(-c2ccccc2)o1 | -51.9% |
| CCOC(=O)c1ccc(NC(=O)N2CCN(c3nc(-c4ccccc4)cs3)CC2)cc1 | -7.79% |
| CCC(CC)=NNC(=O)c1cc(C)nc2ccccc12 | 48.1% (active) |
| O=C(CSc1cccc[n+]1[O-])Nc1nc2ccccc2s1 | 3.26% |
| COC(=O)C1=C(C)N=c2s/c(=C/c3ccc(N(C)C)cc3)c(=O)n2C1c1ccccc1Cl (stereo not given) | -14.2% |
| COc1cc(C(=O)Nc2cccc(-c3cn4ccc(C)cc4n3)c2)cc(OC)c1OC | -17.7% |
| COc1cc(C(=O)Nc2cc(-c3nc4ccc(C)cc4o3)ccc2C)ccc1OCc1ccc(Cl)cc1 | -64.2% |

| Compound | inhibition |
| --- | --- |
| CCc1nnc2n1N(C(C)=O)C(c1ccc3c(c1)CCCC3)=C(C(C)=O)S2 | 10.8% |
| CCOc1ccc(O)c(/C=N/NC(=O)CNc2ccc3ccccc3c2)c1 | -7.17% |
| CCN(CC)CCNC(=O)c1ccc(Nc2cc(Nc3ccccc3C(=O)NC)c(C(F)(F)F)cn2)c(C)c1 | 84.7% (active) |
| O=C1c2cccnc2C(=O)N1CNc1ccccc1 | 2.66% |
| CCCC(=O)NC(c1ccccc1OC)c1cc([N+](=O)[O-])c2cccnc2c1O (stereo not given) | 20.6% |
| COc1ccccc1NS(=O)(=O)c1ccc(Cl)c(C(=O)Nc2ccccc2C)c1 | 0.37% |
| COc1ccc(-c2nnc(SCC(=O)N(C)C)n2C)cc1 | 2.69% |
| CCn1c(N=Nc2c(O)[nH]c3ccccc23)nc2c1c(=O)n(C)c(=O)n2C | 6.12% |
| COc1ccc(C2CC(=O)NC3=C2C(=O)CC(c2ccccc2Cl)C3)cc1 (stereo not given) | 6.64% |
| Cc1ccc(-c2nc(-c3ccccc3Cl)no2)cc1 | -58.6% |
| COc1ccc(CCNc2nc(C)nc3sc(C)cc23)cc1OC | 41.7% (active) |
| NC1=NC(=Nc2cc(Cl)cc(Cl)c2)c2ccccc21 | -2.03% |
| CCOc1ccc(/C=N/Nc2ncnc3nc[nH]c23)cc1 | 81.1% (active) |
| CSc1sc(SC)c(CO)c1CO | -4.01% |
| c1ccc(Oc2ccc(Nc3nc(Nc4ccccn4)nc4c3ncn4-c3ccsc3)cc2)cc1 | 2.53% |
| O=C(N/N=C/c1ccc(O)cc1)c1ccc(N2Cc3ccccc3C2)cc1 | -17% |
| Cc1cc(C)cc(OCC(=O)Nc2sc3c(c2C(N)=O)CCCC3)c1 | -1.21% |
| CCOC(=O)C1=C(C)NC(=S)NC1c1cc(OC)ccc1Br (stereo not given) | -4.97% |
| CCOC(=O)c1c(/N=C/c2cccc(OC)c2OC)sc2c1CCN(CC)C2 | 4.12% |
| CSCCC(=O)Nc1nc2ccccc2[nH]1 | -12.9% |
| O=C(CCSc1ccccc1)Nc1cccc2ccc(-n3ccnc3)nc12 | -3.58% |
| Nc1c(C(=O)O)cnn1-c1ccccc1 | 35.4% (active) |
